Screening data as filed in PubChem.
Shown are actives, neighbours in structure and some others; about 2.5% of the full set was active somewhere.
Cruzain inh Det: blocks cruzain activity in presence of Triton detergent; 200,000 tested, 0.43% active; purified cruzain, Z-FR-AMC fluorescence, 0.01% Triton; P25779; Potency, µM, hits mostly inhibitors; note: nearly all actives have a fitted effect of over 40% in size
Target sequence (P25779 123-467 limits assumed): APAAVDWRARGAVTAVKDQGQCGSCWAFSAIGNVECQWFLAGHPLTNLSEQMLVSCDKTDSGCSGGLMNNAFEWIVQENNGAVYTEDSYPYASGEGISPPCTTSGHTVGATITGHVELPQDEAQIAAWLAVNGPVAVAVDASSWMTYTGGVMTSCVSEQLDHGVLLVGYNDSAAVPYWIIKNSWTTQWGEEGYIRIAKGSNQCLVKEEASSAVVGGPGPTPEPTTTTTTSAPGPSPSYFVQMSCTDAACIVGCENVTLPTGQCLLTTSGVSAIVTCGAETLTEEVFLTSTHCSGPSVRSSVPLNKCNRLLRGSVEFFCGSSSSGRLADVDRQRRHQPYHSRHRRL
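Compounds were screened in titration against cruzain (1.5 nM) with 0.01% Triton X-100 to counter colloidal aggregation. Activity was the AMC fluorescence increase over 60 s after adding 2 uM Z-FR-AMC at pH 5.5.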
Cruzain inh noDet: inhibitors of Trypanosoma cruzi cruzain without detergent. purified cruzain, Z-FR-AMC fluorescence, no detergent. Potency, µM, usual class: inhibitors. 200,000 tested, 2.3% active. AID 1476; note: nearly all actives have a fitted effect of over 40% in size
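Purified cruzain at 1.5 nM, pre-incubated 15 min with compound at room temperature in 100 mM sodium acetate pH 5.5, 5 mM DTT, 0.00005% Triton X-100. Reaction started with 2 uM Z-FR-AMC; AMC fluorescence increase over 60 s gives rate.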
Of the large screens only hits and unclear results are named; the others gave an inactive call. Calls come from the whole dose curve; as a rule, active = well fitted curve in the direction sought with a large enough effect; inconclusive = small, poorly fitted or top-dose-only effect, or another doubt; inactive = no such curve, though single readings can be large; an effect the other way counts as inactive or inconclusive.

Cc1nc(Nc2ccc(Cl)cc2Cl)sc1C(=O)Nc1ccccc1	none
CCOC(=O)c1c(NC(=O)c2noc3c2CC(C(C)(C)C)CC3)sc2c1CCCC2 (configuration not stated)	none
N#C/C(C(=O)Oc1ccccc1)=C1/Nc2ccccc2-c2ccccc21	Cruzain inh noDet 13µM
CC(C)OC(=O)[C@@H]1CC[C@H](C)[C@@H](CCC[C@@H]2CC=C[C@H](CC#N)O2)O1	none
CC(C)(C)NCC(O)COc1nsnc1N1CCOCC1 (configuration not stated)	none
COc1ccc(NS(=O)(=O)c2ccc(N/N=C/c3ccc(N4CCOCC4)cc3)c([N+](=O)[O-])c2)cc1	Cruzain inh noDet 25µM
O=C(O)c1ccc2nc(-c3ccccc3)sc2c1	none
Cc1ccc(C2=Nc3ccccc3N(CC(=O)NCc3ccccc3Cl)C(=O)C2)cc1C	Cruzain inh noDet 25µM
Cc1cccc(S(=O)(=O)N2CN(Cc3ccco3)c3nc4ccccc4nc32)c1	Cruzain inh noDet 25µM
Cc1ccccc1CN1C(=O)c2ccccc2Sc2ccc(C(=O)NC3CCCCC3)cc21	none
CS(=O)(=O)c1ccc(Sc2nc3ccccc3s2)c([N+](=O)[O-])c1	none
COc1ccc(C2CC(=O)N3CN(C4CCCCC4)CSC3=C2C#N)c(OC)c1 (configuration not stated)	Cruzain inh Det 25µM
CCNC(=O)COc1ccc(Br)cc1Cl	none
COCCN1C=C(C(=O)OC)C(c2cc(Br)c(OC)c(OC)c2)C(C(=O)OC)=C1	Cruzain inh Det 22µM, Cruzain inh noDet inconclusive
COc1ccc2o/c(=N/NC(=S)Nc3ccccc3)c(C(N)=O)cc2c1	Cruzain inh noDet 6.3µM
[O-]/C(=C(\C(=S)Nc1cccc2ccccc12)[n+]1ccccc1)c1ccc2c(c1)OCCO2	Cruzain inh noDet 13µM
CCOc1ccc(Nc2nn(-c3ccc(OC(F)(F)F)cc3)nc2C(C)=O)cc1	none
Cc1sc(NC(=O)Cc2ccc3c(c2)OCO3)nc1-c1ccc2c(c1)CCN2C(=O)c1ccccc1F	Cruzain inh noDet 7.9µM
O=C(N/N=C/c1cn(-c2ccccc2)nc1-c1cc2ccccc2o1)c1ccncc1	none
C=CCn1c(C)cc(C(=O)COC(=O)C2CC(=O)N(Cc3ccccc3)C2)c1C (configuration not stated)	none
Cc1ccc(-n2c(C)cc(/C=C3/C(=O)NC(=O)N(Cc4ccco4)C3=O)c2C)cc1	none
O=C(Cn1nnc2c(sc3nc4c(c(-c5ccccc5)c32)CCC4)c1=O)c1ccccc1	Cruzain inh noDet 25µM
COc1ccc(C2c3cc(OC)c(OC)cc3CC(=O)N2c2cccc(C#N)c2)cc1 (configuration not stated)	Cruzain inh noDet inconclusive
CC(C)OC(=O)/C(=C\C=C\c1ccccc1)NC(=O)c1ccccc1	none
Cc1cccn2c(=O)c3cc(C(=O)NCC4CCCO4)c(=N)n(Cc4cccnc4)c3nc12 (configuration not stated)	Cruzain inh Det 22µM, Cruzain inh noDet inconclusive
C=CCSc1nnc(NC(=O)CSc2ccccn2)s1	none
O=C(Nc1nnc(CCS(=O)(=O)c2ccc3ccccc3c2)s1)c1ccc([N+](=O)[O-])cc1	Cruzain inh noDet 13µM
CCS(=O)(=O)c1nc(S(=O)(=O)c2ccc(C)cc2)c(NCC(C)C)s1	none
Cc1no[n+]([O-])c1COc1ccc(/C=C(\C#N)C(N)=O)cc1	none
CCCCOc1ccc(CNC(=O)NS(=O)(=O)c2ccc(OCC)cc2)cc1	Cruzain inh noDet 20µM
CCCC1CCC(C2=N/C(=C\c3ccc(OC)c(OC)c3)C(=O)O2)CC1 (configuration not stated)	Cruzain inh Det 1µM, Cruzain inh noDet 2.51µM
COc1cccc(CNC(=O)c2cccc(N3CCCS3(=O)=O)c2)c1	none
Cc1ccc2cccc(NC(=O)COc3ccccc3[N+](=O)[O-])c2n1	none
CC1=C(c2ccc(C)cc2)S(=O)(=O)NC1=NCCCN1CCN(c2ccccc2F)CC1	none
CC(C)c1ccc(NC(=O)c2cc(S(=O)(=O)NC3CCCCC3)ccc2F)cc1	none
COc1ccc2oc(=O)c(C(=O)NCCc3c(C)[nH]c4c(Cl)cccc34)cc2c1	none
Cc1ccc(Cl)c2sc(NC(=O)CS(=O)(=O)c3ccc(Cl)cc3)nc12	none
CNS(=O)(=O)c1cccc(C(=O)OCc2csc(-c3ccccc3)n2)c1	none
COc1ccccc1-c1noc(-c2ccc(N3CCN(c4ccccc4)CC3)c([N+](=O)[O-])c2)n1	Cruzain inh noDet inconclusive
CCOc1ccc(-c2nnc(SCC(=O)Oc3ccccc3)o2)cc1	none
O=C(Nc1nc(-c2cc(Cl)sc2Cl)cs1)c1ccc(Br)s1	Cruzain inh noDet 7.9µM
CCOC(=O)/C=c1\s/c(=C\c2ccc(C(F)(F)F)cc2)c(=O)n1CC(=O)NCc1ccco1	Cruzain inh noDet inconclusive
N#CCOc1nc(N2CCOCC2)nc(N2CCOCC2)n1	none
C=CCN=C1NN=C(c2cc(C)n(CC=C)c2C)CS1	Cruzain inh noDet 25µM
CC(C)C(=O)Nc1nnc(SCC(=O)N2c3ccccc3CC2C)s1 (configuration not stated)	Cruzain inh Det 10µM, Cruzain inh noDet 31.6µM
O=C(CCN1CCOCC1)c1ccc2c(c1)OCCO2	none
COc1ccc2c(C)c(CCC(=O)NCCc3ccc(OC)c(OC)c3)c(=O)oc2c1	none
CCOC(=O)c1cc(C)n(CC2CCC(C(=O)Nc3ccc(C(C)=O)cc3)CC2)c1C (configuration not stated)	Cruzain inh noDet inconclusive
COCCN1CN=C(Nc2nc3ccccc3s2)NC1	Cruzain inh Det inconclusive, Cruzain inh noDet 16µM
Cc1cccc(C)c1NC(=O)CSc1nc(C)c(CC(=O)c2ccc(Br)cc2)c(C)c1C#N	Cruzain inh noDet 32µM
CCC(=O)N1c2ccc(C)cc2C2=NNC(=S)NC21O (configuration not stated)	Cruzain inh Det inconclusive, Cruzain inh noDet 0.63µM
CSCCC(NC(=O)c1ccc([N+](=O)[O-])cc1Cl)C(=O)OCC(=O)N(C)C (configuration not stated)	none
CCC(=O)N1CCc2cc(Br)cc(S(=O)(=O)N3CCC(C(=O)Nc4cccc(C)c4)CC3)c21	none
Cc1ccc(NC2=C(C(=O)c3ccccc3)N(C)S(=O)(=O)c3ccccc32)cc1	Cruzain inh noDet 20µM
O=C(NCc1ccc(Cl)cc1)C1CCN(S(=O)(=O)c2ccc3c(c2)CCCN3C(=O)C2CCC2)CC1	none
Cc1nn(-c2ccccc2)c(N2CCCC2)c1/C=C1\N=C(c2ccc(F)cc2)OC1=O	Cruzain inh Det 0.4µM, Cruzain inh noDet 0.32µM
COc1ccc(NC(=O)c2cc(Cl)ccc2Cl)c([N+](=O)[O-])c1	none
O=C(Cn1cc(S(=O)(=O)N2CCN(c3ccccc3F)CC2)c2ccccc2c1=O)Nc1ccc(F)cc1Cl	Cruzain inh noDet inconclusive
O=C(Nc1cccc(Cl)c1Cl)c1ccc2c(c1)N(Cc1cccc(Cl)c1)C(=O)c1ccccc1S2(=O)=O	Cruzain inh noDet 3.98µM
Cc1c(CC=C(Cl)Cl)c(=O)[nH]c2c(C)cccc12	Cruzain inh noDet 2.5µM
O=C(/C=C/c1ccccc1)Nn1c(-c2cccs2)nc2ccccc2c1=O	Cruzain inh noDet inconclusive
Cc1cccc(C)c1Nc1nnc(SCc2nc3ccccc3s2)s1	Cruzain inh noDet 32µM
CN(CC(=O)Nc1cccc(C#N)c1)S(=O)(=O)c1cc2c(cc1Cl)NC(=O)CO2	none
O=C(NCCC1=CCCCC1)C1CCN(C(=O)N2CCOc3ccc(Cl)cc32)CC1	none
CCN(C(=O)COC(=O)c1ccccc1Nc1cccc(C)c1C)C1CCS(=O)(=O)C1 (configuration not stated)	Cruzain inh noDet inconclusive
CCSc1nnc(NC(=O)c2ccccc2)s1	none
CCSc1nc2c(c(=O)[nH]1)C(c1cccnc1)C(C(=O)OC)=C(C)N2 (configuration not stated)	none
Cc1ccc2nc3c(cc(C(=O)NCc4cccnc4)c(=N)n3C(C)C)c(=O)n2c1	Cruzain inh Det 32µM, Cruzain inh noDet inconclusive
O=[N+]([O-])c1ccc(N2CCOCC2)cc1NC(c1ccccc1)c1ccccc1	Cruzain inh noDet inconclusive
CN(C)CCN1CCc2ccccc21	none
O=C(Nc1cc(Sc2ccccn2)cc([N+](=O)[O-])c1)c1cccc(Cl)c1	Cruzain inh noDet inconclusive
Cc1onc(-c2c(F)cccc2Cl)c1C(=O)OCC(=O)NC(c1ccccc1)c1ccccc1	Cruzain inh noDet 32µM
N[C@]1(C(=O)O)CCc2cc(C(=O)O)ccc21	none
